The supplement of paper PMC8866396
± gives the standard deviation of the averaged measurements.

Columns and labels:
IL-6-GFP PC-9GR = assay: cell viability (CCK-8 OD) relative to DMSO control (fraction of control); higher = more viable cells; conditions: compound concentration: 10 uM; treatment time: 48 h
In short: (§1)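 Compounds from a purchased library of 510 were each tested at a final 10 μM for 48 h on PC-9 and PC-9GR lung cancer cells plated at 3000 cells/well in 96-well plates. These cells overexpressed IL-6-GFP from a lentiviral construct. Viability came from CCK-8 absorbance, given as the optical density of each well over that of the vehicle control well, across independent replicates numbering two.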

IL-6-GFP PC-9 = assay: as above; conditions: compound concentration: 10 uM; treatment time: 48 h
In short: as §1

Cc1cccc(C(C)c2c[nH]cn2)c1C.Cl (centres undefined) [Medetomidine HCl]
cell viability (IL-6-GFP PC-9GR): 1.25 ± 0.37
cell viability (IL-6-GFP PC-9): 1.09 ± 0.011

c1ccc2c(c1)Sc1ccccc1N2CC1CN2CCC1CC2 (centres undefined) [Mequitazine]
cell viability (IL-6-GFP PC-9GR): 0.705 ± 0.19
cell viability (IL-6-GFP PC-9): 1.01 ± 0.021

O=C(O)CCCc1ccc(N(CCCl)CCCl)cc1 [Chloroambucil]
cell viability (IL-6-GFP PC-9GR): 0.937 ± 0.15
cell viability (IL-6-GFP PC-9): 0.97 ± 0.18

COC1=CC2C3Cc4ccc(OC)c(O)c4C2(CCN3C)CC1=O (centres undefined) [Sinomenine]
cell viability (IL-6-GFP PC-9GR): 1.31 ± 0.18
cell viability (IL-6-GFP PC-9): 1.19 ± 0.097

COC1=CC2C3Cc4ccc(OC)c(O)c4C2(CCN3C)CC1=O.Cl (centres undefined) [Sinomenine hydrochloride]
cell viability (IL-6-GFP PC-9GR): 1.33 ± 0.43
cell viability (IL-6-GFP PC-9): 1.28 ± 0.086

O=C(O)C1C2CCC(O2)C1C(=O)[O][Na] (centres undefined) [Sodium Demethylcantharidate]
cell viability (IL-6-GFP PC-9GR): 1.12 ± 0.29
cell viability (IL-6-GFP PC-9): 1.31 ± 0.083

CCC1(O)C(=O)OCc2c1cc1n(c2=O)Cc2cc3ccccc3nc2-1 (centres undefined) [Camptothecin]
cell viability (IL-6-GFP PC-9GR): 0.807 ± 0.36
cell viability (IL-6-GFP PC-9): 0.364 ± 0.036

CCC1(O)C(=O)OCc2c1cc1n(c2=O)Cc2c-1nc1ccccc1c2CCNC(C)C.Cl (centres undefined) [Belotecan (CKD-602) hydrochloride]
cell viability (IL-6-GFP PC-9GR): 0.322 ± 0.15
cell viability (IL-6-GFP PC-9): 0.349 ± 0.055

C=CCN1CC(C(=O)N(CCCN(C)C)C(=O)NCC)CC2c3cccc4[nH]cc(c34)CC21 (centres undefined) [Cabergoline]
cell viability (IL-6-GFP PC-9GR): 0.968 ± 0.23
cell viability (IL-6-GFP PC-9): 1.05 ± 0.21

Cc1c(N)nc(C(CC(N)=O)NCC(N)C(N)=O)nc1C(=O)NC(C(=O)NC(C)C(O)C(C)C(=O)NC(C(=O)NCCc1nc(-c2nc(C(=O)NCCC[S+](C)C)cs2)cs1)C(C)O)C(OC1OC(CO)C(O)C(O)C1OC1OC(CO)C(O)C(OC(N)=O)C1O)c1c[nH]cn1.O=S(=O)([O-])O (centres undefined) [Bleomycin sulfate]
cell viability (IL-6-GFP PC-9GR): 0.653 ± 0.13
cell viability (IL-6-GFP PC-9): 0.473 ± 0.051

O.O=P1(N(CCCl)CCCl)NCCCO1 (centres undefined) [Cyclophosphamide Monohydrate]
cell viability (IL-6-GFP PC-9GR): 1.16 ± 0.065
cell viability (IL-6-GFP PC-9): 1.2 ± 0.029

O=P1(NCCCl)OCCCN1CCCl (centres undefined) [Ifosfamide]
cell viability (IL-6-GFP PC-9GR): 1.15 ± 0.092
cell viability (IL-6-GFP PC-9): 0.8 ± 0.02

CC(C)C12OC1C1OC13C1(C)CCC4=C(COC4=O)C1CC1OC13C2=O (centres undefined) [Triptonide]
cell viability (IL-6-GFP PC-9GR): 0.403 ± 0.18
cell viability (IL-6-GFP PC-9): 0.467 ± 0.063

Cl.Cn1c(CCCC(=O)O)nc2cc(N(CCCl)CCCl)ccc21 [Bendamustine HCl]
cell viability (IL-6-GFP PC-9GR): 1.26 ± 0.066
cell viability (IL-6-GFP PC-9): 1.2 ± 0.11

Cn1cc(C2=C(c3cn(C4CCN(Cc5ccccn5)CC4)c4ccccc34)C(=O)NC2=O)c2ccccc21
cell viability (IL-6-GFP PC-9GR): 1.09 ± 0.062
cell viability (IL-6-GFP PC-9): 1.09 ± 0.16

CCC1=CC2CN3CCc4c([nH]c5ccccc45)C(C(=O)OC)(C2)C13 (centres undefined) [Catharanthine]
cell viability (IL-6-GFP PC-9GR): 1.02 ± 0.093
cell viability (IL-6-GFP PC-9): 1.1 ± 0.1

CC1CCC2N(C1)CC1C3CC4C(CC(O)C5CC(O)CCC54C)C3CCC1C2(C)O (centres undefined) [Peimine]
cell viability (IL-6-GFP PC-9GR): 1.12 ± 0.26
cell viability (IL-6-GFP PC-9): 1.211 ± 0.0049

CC12CCC3c4ccc(OC(=O)N(CCCl)CCCl)cc4CCC3C1CCC2OP(=O)([O-])[O-].[Na+].[Na+] (centres undefined) [Estramustine phosphate sodium]
cell viability (IL-6-GFP PC-9GR): 0.645 ± 0.29
cell viability (IL-6-GFP PC-9): 1.01 ± 0.25

COc1cc2c(cc1O)CC1c3c(cc(O)c(OC)c3-2)CCN1C (centres undefined) [Boldine]
cell viability (IL-6-GFP PC-9GR): 0.922 ± 0.2
cell viability (IL-6-GFP PC-9): 1.05 ± 0.11

CC(C)(C)NCC(O)c1ccccc1Cl.Cl (centres undefined) [Tulobuterol hydrochloride]
cell viability (IL-6-GFP PC-9GR): 1.07 ± 0.17
cell viability (IL-6-GFP PC-9): 1.08 ± 0.15

CC(C)C12OC1C1OC13C1(C)CCC4=C(COC4=O)C1CC1OC13C2O (centres undefined) [Triptolide (PG490)]
cell viability (IL-6-GFP PC-9GR): 0.466 ± 0.21
cell viability (IL-6-GFP PC-9): 0.447 ± 0.12

O=C(O)c1nn(Cc2ccc(Cl)cc2Cl)c2ccccc12 [Lonidamine]
cell viability (IL-6-GFP PC-9GR): 1.29 ± 0.1
cell viability (IL-6-GFP PC-9): 1.19 ± 0.13

Cn1c(CCCC(=O)O)nc2cc(N(CCCl)CCCl)ccc21 [Bendamustine]
cell viability (IL-6-GFP PC-9GR): 1.02 ± 0.09
cell viability (IL-6-GFP PC-9): 1.02 ± 0.18

CC(C)[N+](C)(CCC(C(N)=O)(c1ccccc1)c1ccccc1)C(C)C.[I-] [Isopropamide Iodide]
cell viability (IL-6-GFP PC-9GR): 0.876 ± 0.069
cell viability (IL-6-GFP PC-9): 0.841 ± 0.16

COc1cc2c(c(OC)c1OC)-c1ccc(OC)c(=O)cc1C(NC(C)=O)CC2 (centres undefined) [Colchicine]
cell viability (IL-6-GFP PC-9GR): 0.584 ± 0.1
cell viability (IL-6-GFP PC-9): 0.686 ± 0.078

CC1CC(=O)CC2CCC3C4CCC(O)C4(C)CCC3C12C (centres undefined) [Mesterolone]
cell viability (IL-6-GFP PC-9GR): 1.26 ± 0.32
cell viability (IL-6-GFP PC-9): 1.21 ± 0.12

NC(Cc1ccc(N(CCCl)CCCl)cc1)C(=O)O (centres undefined) [Melphalan]
cell viability (IL-6-GFP PC-9GR): 0.78 ± 0.037
cell viability (IL-6-GFP PC-9): 0.891 ± 0.076

CC12CCC3C(CCC4=C(O)C(=O)CCC43C)C1CCC2=O (centres undefined) [Formestane]
cell viability (IL-6-GFP PC-9GR): 1.4 ± 0.13
cell viability (IL-6-GFP PC-9): 0.466 ± 0.055

COC(=O)CC(O)(CCC(C)(C)O)C(=O)OC1C(OC)=CC23CCCN2CCc2cc4c(cc2C13)OCO4 (centres undefined) [Harringtonine]
cell viability (IL-6-GFP PC-9GR): 0.245 ± 0.14
cell viability (IL-6-GFP PC-9): 0.323 ± 0.058

CN(C)NC(=O)CCC(=O)O [Daminozide]
cell viability (IL-6-GFP PC-9GR): 1.09 ± 0.18
cell viability (IL-6-GFP PC-9): 1.28 ± 0.05

COc1cc(C2c3cc4c(cc3C(O)C3COC(=O)C23)OCO4)cc(OC)c1OC (centres undefined) [Picropodophyllin (PPP)]
cell viability (IL-6-GFP PC-9GR): 0.668 ± 0.27
cell viability (IL-6-GFP PC-9): 0.603 ± 0.07

O=c1c2ccccc2[se]n1-c1ccccc1 [Ebselen]
cell viability (IL-6-GFP PC-9GR): 0.788 ± 0.063
cell viability (IL-6-GFP PC-9): 1.36 ± 0.22
